Eleven compounds from PubChem BioAssay (NCI) can be followed below.

Among the test systems are NCI-H23 lung; NCI-H226 lung; NCI-H322M lung; HOP-62 NSCLC; NCI-H460 lung; NCI-H522 lung; A549/ATCC NSCLC; 786-0 renal; MALME-3M melanoma; MDA-MB-231 breast; RXF 393 renal; SF-268 CNS; SF-295 CNS; SF-539 CNS; UACC-257 melanoma; M14 melanoma; HCT-15 colon; COLO 205 colon; DU-145 prostate; K-562 leukemia.
Common to all, as to experiment: NCI-60 one-dose screen, 48 h (100 = growth as untreated, 0 = no growth, -100 = all killed)
Common to all, as to details: 10 µM unless noted

Structures are written as SMILES. Compounds without any hit were thinned out: in the full panel of roughly 83,000, 20% have a hit.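 Values shown are percent growth following 48 h exposure of cells in 96-well plates to a single concentration of compound; below 10 was considered active.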 A number with no mark means an inactive call. Calls of active or inactive are those of the source.

In the case of `Cn1cc(-c2csc(-c3c[nH]c4ncccc34)n2)c2cc(F)cnc21`, the growth is 74% in the assay with NCI-H23 lung; 73.5% in the assay on NCI-H226 lung; 70.7% with NCI-H322M lung; 79.5% in the assay with HOP-62 NSCLC; 61.3% in the assay on NCI-H460 lung; 86.8% with NCI-H522 lung. For the same compound, the growth was 85.3% in the assay on A549/ATCC NSCLC; 90.5% in the assay on 786-0 renal; 95.5% in the assay with MALME-3M melanoma; 57% in the assay on MDA-MB-231 breast; 59.8% in the assay with RXF 393 renal; 91.7% with SF-268 CNS. The growth is 74.3% in the assay on SF-295 CNS; 90.9% with SF-539 CNS; 96.2% in the assay with UACC-257 melanoma; 58.7% in the assay with M14 melanoma; 61.3% with HCT-15 colon.

In the case of `COc1ccc(CCN2CCCN3C2=Nc2ccccc2S3(=O)=O)cc1`, the growth with NCI-H23 lung is 28.8%; in the assay with NCI-H226 lung, 61.7%; with NCI-H322M lung, 59.6%; with HOP-62 NSCLC it was 52.5%; in the assay with NCI-H460 lung it was 13.4%; in the assay with NCI-H522 lung, 17.3%. Besides, the growth is 31.7% in the assay on A549/ATCC NSCLC; 1.13% (active) in the assay with COLO 205 colon; 23% with DU-145 prostate; 15.6% in the assay on K-562 leukemia; 68.8% with MALME-3M melanoma; 49.1% with MDA-MB-231 breast. For the same compound, the growth is -0.424% (active) with RXF 393 renal; 63.1% in the assay on SF-268 CNS; 14% in the assay on SF-295 CNS; -28.2% (active) in the assay with SF-539 CNS; 75.7% with UACC-257 melanoma; 31.1% with M14 melanoma.

On to `Clc1ccc2c(Nc3ccc4oc(NCCN5CCCC5)nc4c3)ccnc2c1`, for which the growth is 88.7% with NCI-H23 lung; 101% with NCI-H226 lung; 90.1% in the assay on NCI-H322M lung; 109% with HOP-62 NSCLC; 96.4% with NCI-H460 lung; 98.5% with NCI-H522 lung. The growth with A549/ATCC NSCLC is 92.9%; in the assay on COLO 205 colon, 84.4%; with DU-145 prostate, 71.1%; in the assay with K-562 leukemia it was 20.8%; with MALME-3M melanoma, 105%; in the assay on MDA-MB-231 breast, 37.3%. In addition, the growth is 81.8% in the assay on RXF 393 renal; 72.5% in the assay with SF-268 CNS; 106% in the assay with SF-295 CNS; 47.6% in the assay with SF-539 CNS; 108% with UACC-257 melanoma; 50.7% in the assay on M14 melanoma. Moreover, in the assay on HCT-15 colon, the growth was 49.3%.

`C=Cc1nn2c(CCC(=O)c3nc4ccccc4[nH]3)nnc2s1`: the growth in the assay with NCI-H23 lung is 99.4%; with NCI-H226 lung, 97.5%; with NCI-H322M lung, 94%; in the assay on HOP-62 NSCLC, 97.9%; in the assay with NCI-H460 lung, 105%; in the assay with NCI-H522 lung it was 102%. Moreover, the growth in the assay with A549/ATCC NSCLC was 105%; with 786-0 renal it was 97.5%; in the assay with MALME-3M melanoma, 108%; in the assay on MDA-MB-231 breast, 101%; with RXF 393 renal, 106%; in the assay on SF-268 CNS, 101%. Also, the growth in the assay with SF-295 CNS was 99.7%; with SF-539 CNS it was 113%; with UACC-257 melanoma, 110%; in the assay with M14 melanoma it was 92.9%; in the assay with HCT-15 colon, 101%.

Take `NC(N)=NC(N)=NCCCc1ccccc1`: the growth in the assay with NCI-H23 lung was 50.2% [100 µM]; in the assay on NCI-H226 lung, 63.4% [100 µM]; with NCI-H322M lung, 84.6% [100 µM]; with HOP-62 NSCLC it was 65.1% [100 µM]; in the assay on NCI-H460 lung, 81.6% [100 µM]; in the assay on NCI-H522 lung, 47.2% [100 µM]. Also, the growth with A549/ATCC NSCLC is 62.3% [100 µM]; in the assay on 786-0 renal, 56.2% [100 µM]; in the assay with MALME-3M melanoma, 63.9% [100 µM]; in the assay on MDA-MB-231 breast, 69% [100 µM]; with RXF 393 renal, 72.4% [100 µM]; in the assay with SF-268 CNS, 59.5% [100 µM]. In addition, the growth with SF-295 CNS is 49.4% [100 µM]; in the assay on SF-539 CNS, 66.5% [100 µM]; with UACC-257 melanoma it was 62.8% [100 µM]; in the assay with M14 melanoma, 76.6% [100 µM]; in the assay with HCT-15 colon it was 80.3% [100 µM].

On to `CCCC[N+](CCCC)=c1ccc2nc3c(C)cc(N(CC)CC)cc3sc-2c1`, for which the growth in the assay with NCI-H23 lung is -36.2% (active); in the assay with NCI-H226 lung, 18.4%; with NCI-H322M lung, 27.6%; in the assay with HOP-62 NSCLC it was -23.4% (active); with NCI-H460 lung, 2.83% (active); with NCI-H522 lung, -17.1% (active). Besides, the growth was 16.7% with A549/ATCC NSCLC; -41.1% (active) in the assay on COLO 205 colon; 13.7% in the assay on DU-145 prostate; -49.1% (active) in the assay on K-562 leukemia; -78.6% (active) in the assay on MALME-3M melanoma; -29.4% (active) in the assay on MDA-MB-231 breast. For the same compound, the growth in the assay with RXF 393 renal is -25.8% (active); with SF-268 CNS, 10.4%; with SF-295 CNS, -24.4% (active); with SF-539 CNS, -62.5% (active); with UACC-257 melanoma, -41% (active); in the assay with M14 melanoma, 7.11% (active). For the same compound, the growth with HCT-15 colon is -33.5% (active).

Regarding `Cn1cc(-c2csc(-c3cn(C)c4ncccc34)n2)c2cccnc21`, the growth was 92.1% with NCI-H23 lung; 107% in the assay on NCI-H226 lung; 106% in the assay on NCI-H322M lung; 123% with HOP-62 NSCLC; 98.4% with NCI-H460 lung; 87.1% in the assay on NCI-H522 lung. Further, the growth in the assay on A549/ATCC NSCLC is 89.7%; in the assay on 786-0 renal it was 83.1%; in the assay with MALME-3M melanoma, 106%; with MDA-MB-231 breast, 93.7%; in the assay on RXF 393 renal, 98.4%; with SF-268 CNS, 106%. The growth was 98.3% in the assay on SF-295 CNS; 99% in the assay on SF-539 CNS; 99.8% with UACC-257 melanoma; 96% in the assay on M14 melanoma; 90.6% in the assay on HCT-15 colon.

For `Cn1cc(-c2csc(-c3c[nH]c4ncccc34)n2)c2cc(Br)cnc21`, the growth with NCI-H23 lung is 31.6%; with NCI-H226 lung, 49%; with NCI-H322M lung it was 59.9%; in the assay on HOP-62 NSCLC, -19.7% (active); with NCI-H460 lung, 7.22% (active); in the assay with NCI-H522 lung it was -2.08% (active). The growth in the assay on A549/ATCC NSCLC was 5.11% (active); in the assay on 786-0 renal, 20%; in the assay on MALME-3M melanoma, 32.8%; in the assay with MDA-MB-231 breast, -1.21% (active); with RXF 393 renal, 26.1%; with SF-268 CNS it was 64.8%. For the same compound, the growth in the assay on SF-295 CNS was -1.78% (active); in the assay on SF-539 CNS, 70.1%; in the assay with UACC-257 melanoma, 57.1%; in the assay with M14 melanoma, 35.2%; in the assay with HCT-15 colon it was 66.8%.

For `CCCCCCCCCCCCNc1ncnc2[nH]ncc12`, the growth was 51.1% in the assay on NCI-H23 lung; 72.9% in the assay on NCI-H226 lung; 99.3% in the assay on NCI-H322M lung; 93.4% in the assay with HOP-62 NSCLC; 79.2% in the assay on NCI-H460 lung; 76.1% in the assay on NCI-H522 lung. Further, the growth with A549/ATCC NSCLC is 71.1%; with COLO 205 colon, 95.4%; with DU-145 prostate, 85.9%; in the assay on K-562 leukemia it was 48.7%; in the assay with MALME-3M melanoma, 84.7%; in the assay on MDA-MB-231 breast, 68.6%. In addition, the growth in the assay with RXF 393 renal is 96.4%; with SF-268 CNS, 84%; with SF-295 CNS, 54.8%; in the assay with SF-539 CNS, 77%; in the assay with UACC-257 melanoma, 50.2%; in the assay on M14 melanoma, 74.2%. Further, the growth in the assay with HCT-15 colon was 84.9%.

In the case of `CC[N+](C)(CC)CCCC(C)Nc1ccnc2cc(Cl)ccc12` (stereo unspecified), the growth was 102% with NCI-H23 lung; 96.3% in the assay with NCI-H226 lung; 96.5% with NCI-H322M lung; 113% in the assay on HOP-62 NSCLC; 102% in the assay on NCI-H460 lung; 108% with NCI-H522 lung. Moreover, the growth was 107% in the assay with A549/ATCC NSCLC; 107% with COLO 205 colon; 97.7% in the assay on DU-145 prostate; 104% in the assay with MALME-3M melanoma; 114% with MDA-MB-231 breast; 125% in the assay on RXF 393 renal. In addition, the growth was 91.4% in the assay on SF-268 CNS; 108% in the assay with SF-295 CNS; 105% with SF-539 CNS; 107% with UACC-257 melanoma; 109% in the assay on M14 melanoma; 110% with HCT-15 colon.

Regarding `Oc1ccc(Cc2ccc(O)c(C3CC(c4ccc(Cl)cc4)=NN3)c2)cc1C1CC(c2ccc(Cl)cc2)=NN1` (stereo unspecified), the growth was 17.4% with NCI-H23 lung; 53.6% in the assay with NCI-H226 lung; 7.95% (active) with NCI-H322M lung; 31.6% in the assay with HOP-62 NSCLC; 4.56% (active) in the assay with NCI-H460 lung; -6.56% (active) in the assay with NCI-H522 lung. Besides, the growth in the assay with A549/ATCC NSCLC is 14.7%; in the assay on 786-0 renal it was 18.2%; in the assay with DU-145 prostate it was 32.6%; in the assay with MALME-3M melanoma, 29.7%; in the assay with MDA-MB-231 breast, 12.7%; in the assay with RXF 393 renal, 66.5%. The growth in the assay on SF-268 CNS is 29.8%; in the assay on SF-295 CNS, -26.9% (active); with SF-539 CNS, 40.7%; in the assay with UACC-257 melanoma, 23.7%; with M14 melanoma, 24.5%; with HCT-15 colon, 17.2%.
